# Assay results: PubChem BioAssay AID485344 (National Center for Advancing Translational Sciences (NCATS), 2010)
# Screen size: about 340,000 compounds; about 6,900 (2%) were called active. Only a selection was taken, and actives are over-represented in it overall. Unmarked numbers belong to inactive results. No stated cut-off is given here; in the data, active means inhibition above about 30%; inactive means below that, where a call was filed.
# Target: D(2) dopamine receptor (Homo sapiens) (UniProt P14416)
# Test: HTS Assay for Allosteric Antagonists of the Human D2 Dopamine Receptor: Primary Screen for Antagonists; further: 0% is about no effect
# Conditions: HEK293 TREx D2 cells, calcium flux, dopamine EC80; at 10 µM; active compounds read high
# Procedure, shortened: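 Inhibition of EC80 dopamine-driven calcium flux, recorded kinetically, defines activity here; cells are a tetracycline-induced HEK293 T-REx line expressing force-coupled D2.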
# D(2) dopamine receptor (Homo sapiens), sequence (P14416 whole entry, looked up): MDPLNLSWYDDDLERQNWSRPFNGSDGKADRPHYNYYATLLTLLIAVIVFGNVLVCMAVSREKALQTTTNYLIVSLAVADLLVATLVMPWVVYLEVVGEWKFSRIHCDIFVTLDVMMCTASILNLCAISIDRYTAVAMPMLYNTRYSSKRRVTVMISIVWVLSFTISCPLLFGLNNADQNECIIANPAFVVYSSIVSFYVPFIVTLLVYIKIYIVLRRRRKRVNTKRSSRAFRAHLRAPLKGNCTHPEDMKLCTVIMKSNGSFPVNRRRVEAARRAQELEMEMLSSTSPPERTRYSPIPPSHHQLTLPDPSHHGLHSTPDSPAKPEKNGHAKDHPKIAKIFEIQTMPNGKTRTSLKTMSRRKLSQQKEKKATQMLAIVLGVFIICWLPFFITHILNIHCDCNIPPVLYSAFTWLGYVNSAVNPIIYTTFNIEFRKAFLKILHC
row,SMILES,inhibition
1,CC(=O)NCC(O)c1ccc([N+](=O)[O-])cc1 (centres undefined),12.7%
2,COc1ccc(/C=C/CN2CCCC(C(=O)c3cc(F)ccc3F)C2)cc1 (centres undefined),34.2% (active)
3,NC(=O)c1nsc(C(=O)N(CCCN2CCOCC2)C(C(=O)NC2CCCCC2)c2ccc(Cl)cc2)c1N (centres undefined),30.5% (active)
4,Cc1ccc2oc(=O)c3cnn(CC(=O)N(Cc4ccco4)C4CCCCC4)c3c2c1,32.4% (active)
5,Cc1ccc(OCC(O)CN2CCN(CC(O)COc3ccc(C)cc3Cl)CC2)c(Cl)c1 (centres undefined),78.4% (active)
6,Cc1c(C(=O)NC2CCCCC2)oc2ccccc12,15.1%
7,COc1cc(C(=O)Nc2ncccc2C)ccc1OCC(=O)N1CCOCC1,-21.1%
8,CCC(=O)c1cc(F)ccc1OCC(=O)Nc1ccc2c(c1)OCCO2,-15.9%
9,CCCCCCSc1nsc(N)n1,51.1% (active)
10,Cc1ccc(C(C)C)cc1OCCN1CCCC1,-14.6%
11,C/C(=N/Nc1nc(-c2ccccc2)c(CC(=O)O)s1)c1ccccc1,-8.33%
12,Cc1[nH]c2ccccc2c1/C=N/NC(=O)CNC(=O)c1ccc2c(c1)OCO2,-12.8%
13,O=C(NCCC1CCCCN1S(=O)(=O)c1ccc(Cl)cc1)C(=O)NCc1ccco1 (centres undefined),-13.3%
14,O=C(NC1CCN(Cc2ccccc2)CC1)c1ccc(Oc2cc(Cl)cc(Cl)c2)o1,26.7%
15,COCCn1c(C)cc(C(=O)COC(=O)CNC(=O)c2ccco2)c1C,-8.05%
16,O=C(c1ccc(Cl)cc1)c1ccc(OCC(O)CN2CCCCC2)cc1 (centres undefined),11.7%
17,O=C(CN1C(=O)NC2(CCOc3ccccc32)C1=O)NCc1ccc(F)cc1 (centres undefined),26.3%
18,CC(=O)Oc1ccccc1C(=O)Nc1ncc([N+](=O)[O-])s1,35% (active)
19,COC(=O)c1ccc(NC(=O)C(C)N2C(=O)c3ccccc3C2=O)cc1 (centres undefined),4.17%
20,Cc1occc1-c1nnc(SCC(=O)NC2CCCCC2)o1,6.65%
21,C/C(=N\NC(=O)CC(C)C)c1c(C(F)(F)F)[nH]n(-c2nc3ccccc3s2)c1=O,-4.59%
22,O=C(Cc1ccc(F)cc1)N/N=C/c1ccc2c(c1)OCO2,-1.11%
23,COc1ccccc1OCC(O)CN1CCOCC1 (centres undefined),3.41%

row,SMILES,inhibition
1,CCc1noc(C)c1C(=O)Oc1ccc(N(C)S(=O)(=O)c2ccc(C)c(C)c2)cc1,-5.58%
2,CCCn1c(N)c(C(=O)CSc2nnc3n2CCCCC3)c(=O)[nH]c1=O,3.63%
3,COc1ccc(Cc2nnc(SCC(=O)N(c3ccccc3)C(C)C)n(N)c2=O)cc1,-8.57%
4,CC1Cc2ccccc2N1C1=CC(=O)CC(C)(C)C1 (centres undefined),3.51%
5,Cc1ccccc1NC(=O)Cc1nc(COC(=O)c2cccnc2Cl)cs1,6.55%
6,CC(C)(C)OC(=O)N1CCC(NC(=O)c2[nH]cnc2C(=O)N[C@@H](Cc2ccccc2)C(=O)OCc2ccccc2)CC1,20.4%
7,O=C(O[C@H]1[C@H](Cc2ccccc2)NS(=O)(=O)[C@H]2C[C@@H]3C=C[C@]12O3)c1ccc([N+](=O)[O-])cc1,19.3%
8,CC1CCN(C(=O)COC(=O)CCC(=O)c2cccs2)CC1,24%
9,COc1ccc(CNC(=O)Cc2ccc(-c3ccccc3)cc2)cc1OC,20.3%
10,COc1ccccc1N1CCN(C(=O)c2c(-c3c(Cl)cccc3Cl)noc2C)CC1,40% (active)
11,OCC[C@H]1C[C@@H](O)[C@H](O)[C@@]2(OCCc3ccccc32)O1,3.29%
12,Cc1ccc(NC(=O)COC(=O)CN2CCCCCC2=O)c(C)c1,-4.24%
13,CN(Cc1ccccc1F)C(=O)C(Cc1ccccc1)NC(=O)c1ccccc1 (centres undefined),-5.32%
14,CN(CCOc1ccccc1)C(=O)c1cc(-c2ccco2)nc2ccccc12,3.66%
15,O=C(N[C@@H](Cc1ccccc1)C(=O)OCc1ccccc1)c1nc[nH]c1C(=O)NC1CCNCC1,76.1% (active)
16,O=C(COC(=O)c1ccc2ncsc2c1)Nc1ccc(Cl)cc1,18.7%
17,O=[N+]([O-])c1ccccc1OCCCCN1CCCCC1,93.9% (active)
18,CC(C)CCN1CCN(Cc2ccc(C(F)(F)F)cc2)CC1CCO (centres undefined),14.1%
19,O=C(c1cc2sccc2n1Cc1ccc(F)cc1)N1CCc2ccccc21,-20.3%
20,O=C(CNC(=O)c1ccc2ccccc2c1)Nc1ncccc1O,6.52%
21,O=C(NCCc1ccco1)C(=O)NCCC1CCCCN1S(=O)(=O)c1ccccc1 (centres undefined),-16%
22,CC(=O)NC1CC2CCCC(C1)N2CC(=O)Nc1ccccc1 (centres undefined),14.7%
23,O=CN1CCN(C(=O)c2ccc(Br)o2)CC1,-1.93%

row,SMILES,inhibition
1,CC1CC(C)CN(C(=O)COC(=O)c2ccc3ncsc3c2)C1 (centres undefined),-13.9%
2,Cc1cc(C(=O)COc2ccc(Br)cc2F)c(C)n1C1CC1,-10.6%
3,CCOc1ccc(C(C(=O)NC2CCCC2)N(C(=O)c2snc(C(N)=O)c2N)C2CCCC2)cc1 (centres undefined),-2.16%
4,NS(=O)(=O)c1ccc(CNC(=O)c2cccc(Oc3ccccc3)c2)cc1,9.32%
5,COc1ccccc1NC(=O)COC(=O)COc1ccccc1F,-3.39%
6,Fc1ccc(N2CCN(Cc3cnc(Oc4ccc(Br)cc4)s3)CC2)cc1,14.3%
7,O=C(COC(=O)c1ccccc1SCC(=O)N1CCCC1)Nc1ccccc1OC(F)F,-3.18%
8,COc1ccccc1NS(=O)(=O)c1ccc(C)c(C(=O)NCC(c2ccco2)N(C)C)c1 (centres undefined),7.48%
9,CCN(CC(=O)Nc1ccc(OC)cc1)C(=O)CSCc1ccc(C)cc1,7.06%
10,CCN(CC)CCNC(=O)CCCCCn1c(=O)[nH]c2cc(C(=O)OC)ccc2c1=O,-2.71%
11,CC(CCn1cccn1)NC(=O)CCc1nnc(CCc2ccccc2)o1 (centres undefined),3.4%
12,CCN(CC(=O)N1CCCC1)S(=O)(=O)c1ccc(F)cc1,21.3%
13,Cc1ccc(-c2nc(CSCC(=O)NC3CCN(Cc4ccccc4)CC3)c(C)o2)cc1,47.3% (active)
14,CCS(=O)(=O)N1CCC(N2CCN(c3ccccc3)CC2)CC1,73.1% (active)
15,COc1ccccc1C(=O)NCCC(=O)NC(C)CCc1ccccc1 (centres undefined),3.51%
16,CCCCN(CC(=O)Nc1cccc(S(=O)(=O)N2CCCC2)c1)Cc1nc2ccccc2c(=O)[nH]1,-6.94%
17,CCN(CC)CCNC(=O)c1ccc(NS(=O)(=O)c2ccc3c(c2)OCCO3)cc1,1.77%
18,CCOC(=O)COc1ccc([N+](=O)[O-])cc1,5.2%
19,O=C1c2oc3ccc(Br)cc3c(=O)c2C(c2cccc(F)c2)N1CCO (centres undefined),24.1%
20,Cc1nc2ccccc2c(=O)n1NC(=O)c1ccc(Cl)c([N+](=O)[O-])c1,11.3%
21,Cc1ccc(C(=O)OCC(=O)N2CC(C)CC(C)C2)cc1S(=O)(=O)N1CCCCC1 (centres undefined),19.3%
22,COc1cc2[nH]c(=O)n(Cc3ccc(C(=O)NC4CCN(Cc5ccccc5)CC4)cc3)c(=O)c2cc1OC,90.8% (active)
23,Nc1c(N(CCCO)C(=O)C2CCCC2)c(=O)[nH]c(=O)n1Cc1ccccc1,10.6%

row,SMILES,inhibition
1,CC1CCCC(NC(=O)c2cc(-c3ccncc3)nc3ccccc23)C1C (centres undefined),-1.15%
2,Cc1ccc2nc(SCC(=O)N3CC(C)OC(C)C3)nc(=O)n2c1 (centres undefined),-3.68%
3,Cc1ccc(C(=O)CN2C(=O)NC3(CCOc4ccccc43)C2=O)s1 (centres undefined),-0.39%
4,O=C(Nn1cnc2ccccc2c1=O)c1ccc([N+](=O)[O-])cc1Cl,-1.86%
5,Cc1cc(C)nc(SCC(=O)N(C)C)n1,7.94%
6,CCOC(=O)c1nnn(-c2nonc2OC)c1-c1ccccc1,1.66%
7,CCOC(=O)c1cc2sccc2n1Cc1ccc(C#N)cc1,31.1% (active)
8,CC(CCc1ccccc1)NC(=O)c1cnc(Cl)c(Cl)c1 (centres undefined),43.2% (active)
9,O=C(COC(=O)Cn1[nH]c(=O)c2ccccc2c1=O)Nc1ncc(Cl)cc1Cl,-24.9%
10,Cc1sc2nc(CSCC(=O)Nc3c(Cl)cccc3Cl)[nH]c(=O)c2c1C,43.2% (active)
11,CC(C)(C)OC(=O)NCCCCCNC(=O)c1nc[nH]c1C(=O)NCc1ccccc1,7.02%
12,CCC[C@H]1CCCC/C=C\CCCC(=O)OCCN1C(=O)OC(C)(C)C,-5.66%
13,O=C(c1ccc(F)cc1)C1CCN(Cc2cn[nH]c2-c2ccccc2)CC1,56% (active)
14,Cc1c(NC(=O)CN2C(=O)C(=O)N(Cc3ccccc3)C2=O)c(=O)n(-c2ccccc2)n1C,-13.5%
15,COc1ccccc1N1CC(O)=C(c2nc3ccccc3s2)C1=N,16.1%
16,O=C(C(c1ccccc1)c1ccccc1)N1CCN(CC(O)COc2ccccc2)CC1 (centres undefined),19.3%
17,CC(C)(C)OC(=O)N[C@H](C(=O)OC(C)(C)C)c1ccc(Br)cc1,-2.43%
18,COC(=O)C1CCN(C(=O)NC2CC(=O)N(c3ccc4c(c3)OCCO4)C2)CC1 (centres undefined),10.2%
19,O=C(CN1CCN(c2ccccc2)CC1)Nc1ccc(F)cc1,13.5%
20,COc1ccccc1N1CCN(C(=O)c2cc3c(-c4ccc(Cl)cc4)nn(C)c3s2)CC1,31% (active)
